Sampled rows, rich in hits. Any-hit rate of the full collection: about 3.4%.
Shn3 inh set2 – reduces Shn3 3'UTR luciferase signal in osteoblasts; Clone20 osteoblast Shn3 3'UTR firefly luciferase, 24 h; inhibition, % at 12.5 µM; hit rate 0.52% among 360,000; AID 588674;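 active means mean inhibition of at least 75% with every replicate also reaching 75%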
TWEAK-Fn14 inh – inhibitors of TWEAK-Fn14 interaction signaling; TWEAK-stimulated Fn14 reporter cells, luciferase luminescence, 8 h; hit rate 2% among 360,000; AID 1159606; inhibition, % at 10 µM; in the data active means inhibition above about 50%
EBV LMP1 NFkB – inhibitors of Epstein-Barr LMP1-induced NF-kappaB reporter; AID 504558; hit rate 0.69% among 350,000; LMP1-induced NF-kappaB luciferase reporter cells, luminescence; inhibition, % at 12.5 µM; in the data active means inhibition above about 41%
HIF-2a inh – blocks HIF-2a reporter activity. AID 624352. inhibition, % at 18.8 µM. hit rate 0.72% among 360,000. 786-0 RCC cells HIF-2a reporter, luciferase luminescence, overnight;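 active means inhibition of the luminescence signal of 40% or more relative to plate controls, in a single-dose primary screen at 18.75 µM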
MITF TRPM1 inh – reduces MITF-dependent TRPM1 promoter luciferase signal. SK-MEL-5 TRPM1 promoter luciferase, 24 h. inhibition, % at 12.5 µM. hit rate 0.83% among 330,000;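 active means mean inhibition across replicates of 60% or more, whatever share of single replicates reaches that level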
TROY NFkB inh – inhibitors of TROY-dependent NF-kB signaling; Q293 LMP1-TROYcd NF-kB luciferase reporter, 4 h; inhibition, % at 10 µM; hit rate 0.98% among 360,000; AID 1347056;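 active means compounds whose plate-normalised and pattern-corrected inhibition of the luciferase reporter signal at the single screening dose is 50% or more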
Each line names hits and unclear results; the compound was inactive in the other large screens.

O=c1c2[nH]c3cccc(Cl)c3c2ncn1CCN1CCCCC1	none
O=C(CCN1C(=O)/C(=C/c2ccccc2)SC1=S)NCCCN1CCOCC1	none
O=C(O)c1ccccc1C(=O)NCCc1ccc(Cl)cc1	none
Cc1nn(CC(=O)NCCCN2CCC(N3CCCCC3)CC2)c(=O)c2cc(-c3ccccc3)nn12	none
Fc1ccc(-c2nnc(-n3nnc4ccccc43)c3ccccc23)cc1	EBV LMP1 NFkB 53
COCCNc1nc(NCc2ccccc2)nc2ccsc12	none (no result: EBV LMP1 NFkB, MITF TRPM1 inh)
CC(C)c1ccc(NC(=S)Nc2cccc3ccccc23)cc1	TWEAK-Fn14 inh 53.4, TROY NFkB inh 70.5
Cc1cc(=O)[nH]c(NN=Cc2c(Cl)cccc2Cl)n1	none
CCOC(=O)c1c(C)oc2c1C(=O)c1ccccc1C2=O	MITF TRPM1 inh 97
Cn1cc(-c2csc(C(C)(O)c3cccnc3)n2)cn1 (stereo not drawn)	none (no result: EBV LMP1 NFkB, MITF TRPM1 inh)
CCOc1cc(CNc2ccc3c(c2)OCCO3)cc(Br)c1OCC	TWEAK-Fn14 inh 81, TROY NFkB inh 77
CCOC(=O)[C@@H]1[C@H]2COc3ccc(Br)cc3[C@@H]2N2C(=O)N(c3ccc(C)cc3)C(=O)[C@@]12C	none
O=c1ccc2ccc(OCc3ccccc3)cc2o1	none
COc1ccc(C(=O)NCCC2=CCCCC2)cc1	TWEAK-Fn14 inh 75
CC(=O)c1sc2c(c1OC(=O)c1ccc(Cl)cc1Cl)c(=O)n(-c1ccccc1)c(=S)n2-c1ccccc1	MITF TRPM1 inh 63
CN1C(=O)[C@H]2[C@@H](/C=C/c3ccccc3)N3C(=O)CN(Cc4ccccc4)C(=O)[C@@]3(C)[C@H]2C1=O	none
Cc1ccccc1Cn1c(=N)n(CC(O)c2ccco2)c2ccccc21 (stereo not drawn)	none
COc1ccc(N(Cc2ccccc2)C(=O)CSc2nnc(Cn3nnc4ccccc43)o2)cc1	none
O=C1c2ccccc2C(=O)c2c1ncn2-c1ccccc1	MITF TRPM1 inh 61
COC(=O)c1ccccc1NC(=S)NC(=O)c1ccc(C)cc1	none
Nc1ccc2nc(CCc3ccccc3)[nH]c2c1	EBV LMP1 NFkB 59
CCCC(=O)NC1=C(Cl)C(=O)c2ccccc2C1=O	Shn3 inh set2 90, HIF-2a inh 95, MITF TRPM1 inh 101
CCN(C(=O)COc1cc(OC)ccc1C(C)=O)C1CCS(=O)(=O)C1 (stereo not drawn)	none
C[C@@]12C(C[C@H](O)[C@@]34C[C@@H](CCC13)[C@@H](CO)C4=O)[C@](C)(C(=O)O)CC[C@@H]2O (stereo partly drawn)	none (no result: EBV LMP1 NFkB, MITF TRPM1 inh)
Cc1ccc(S/C=C\C(=O)c2ccccc2)cc1	TWEAK-Fn14 inh 87.7, TROY NFkB inh 53.1
Nc1nc(N)nc(-c2cc(Cl)ccc2Cl)n1	EBV LMP1 NFkB 84
CN1C(=O)c2cccc(NCCCCCCN3C(=O)c4ccccc4C3=O)c2C1=O	Shn3 inh set2 88
CCC1(c2ccc(F)cc2)NC(=O)N(CC(=O)Nc2cccc(S(=O)(=O)N3CCOCC3)c2)C1=O (stereo not drawn)	none
CN(C)S(=O)(=O)c1ccc(C(=O)Nc2nc(-c3cccs3)cs2)cc1	TWEAK-Fn14 inh 55.9, TROY NFkB inh 54.7 (no result: MITF TRPM1 inh)
CC(C)c1ccccc1NC(=O)Nc1nc(C(N)Cc2ccc(C(F)(F)F)cc2)cs1 (stereo not drawn)	Shn3 inh set2 98 (no result: EBV LMP1 NFkB, MITF TRPM1 inh)
C=C(C)c1cccc(C(C)(C)NC(=O)Nc2cc(C)ccn2)c1	TROY NFkB inh 52
CCN(CC)S(=O)(=O)c1cccc(C(=O)N/N=C/c2ccc([N+](=O)[O-])o2)c1	MITF TRPM1 inh 85
Cc1nc(SCC(=O)Nc2ccc(S(=O)(=O)N3CCOCC3)cc2)c2c(C)c(C)sc2n1	TROY NFkB inh 51
COc1cc(NC(=O)C2CC(c3ccccc3Cl)=NO2)cc(OC)c1OC (stereo not drawn)	none
FC(F)(F)c1nc(-c2cccs2)ncc1-c1nnnn1-c1ccc(Cl)cc1	Shn3 inh set2 86, TWEAK-Fn14 inh 99, TROY NFkB inh 66
O=C1C(Cl)=C(NCc2ccco2)C(=O)c2ccccc21	MITF TRPM1 inh 94
O=C(Nc1ccc(-c2nc3ccccc3s2)cc1)c1cc(-n2cnnc2)ccc1Cl	TWEAK-Fn14 inh 94.7, TROY NFkB inh 53.2
Cc1ccc(C2CC(C(F)(F)F)n3nc(C(=O)NCc4c(C)nn(C)c4C)c(Cl)c3N2)cc1 (stereo not drawn)	MITF TRPM1 inh inconclusive, TROY NFkB inh 58.1
CNC(=O)c1cc(Cl)c(OC)c(OC)c1	none

Screening results as filed in PubChem BioAssay.
